In PubChem BioAssay (NCI) one finds growth inhibition data, which are given here for nine compounds.

Assay [1] in a line: NCI Yeast Anticancer Drug Screen. Data for the rad50 strain (AID 155).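 Also: 0% = growth of vehicle-only cultures of the same strain.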 As to conditions: S. cerevisiae rad50 strain growth inhibition, stronger effect = higher value. The method, boiled down:
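Cells are treated with compound, grown, and their growth is then scored against vehicle-only cultures of the same repair-deficient yeast strain.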

Assay [2] in a line: NCI Yeast Anticancer Drug Screen. Data for the mec2-1 strain (AID 157). To be noted: S. cerevisiae mec2-1 strain, stronger effect = higher value. A digest of the protocol:
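Strain: mec2-1 (DNA repair/cell cycle alteration). Compound exposure, then growth measured; inhibition expressed relative to vehicle.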

The nature of assay [3]: NCI Yeast Anticancer Drug Screen. Data for the sgs1 mgt1 strain (AID 161).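 Also: 0% = growth of cultures given vehicle only.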 To be noted: S. cerevisiae sgs1 mgt1 strain, stronger effect = higher value. The method, boiled down: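 Test agents were incubated with a DNA-repair-mutant yeast strain. Growth was then read and compared against vehicle-treated controls.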
Assay [4] is described as follows: NCI Yeast Anticancer Drug Screen. Data for the cln2 rad14 strain (AID 165).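 Also: 0% = growth equal to vehicle treated cultures.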 As to conditions: S. cerevisiae cln2 rad14 strain, stronger effect = higher value. The method, boiled down: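 Compounds are applied to the cln2 rad14 yeast strain, and growth is then compared with that of vehicle-treated cultures to give inhibition.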
Assay [5] is described as follows: NCI Yeast Anticancer Drug Screen. Data for the bub3 strain (AID 167). To be noted: S. cerevisiae bub3 mutant strain, stronger effect = higher value. A digest of the protocol: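 Part of a panel of yeast mutants defective in DNA damage repair or cell cycle regulation. Each strain is grown with compound, and inhibition is calculated relative to solvent-treated cultures.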
A short description of assay [6]: NCI Yeast Anticancer Drug Screen. Data for the mlh1 rad18 strain (AID 175). As to conditions: S. cerevisiae mlh1 rad18 strain growth inhibition, stronger effect = higher value. A digest of the protocol: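 Read-out is yeast growth inhibition, calculated against vehicle-only controls. The compound was applied to a strain engineered with DNA damage repair alterations.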
The mark [7] stands for this setting: at 5.0 µM (retest, dose inferred, filed as 0.5).
Where [8] appears, read: at 50.0 µM (retest, dose inferred, filed as 5.0).

The structures appear in SMILES notation. About 79,000 compounds went through this panel and 15% of them were active in at least one assay; those are over-represented in the sample as a whole. Unmarked numbers belong to inactive results. Calls of active or inactive are those of the source. Rule as the data show it: active = growth inhibition above about 70%; inactive = the rest.

On to `COc1cccc(/C=N/N(C)C)c1O`, for which the growth inhibition in assay [1] (setting [7]) was 0%; in assay [1] (setting [8]), 29%; in assay [1] (at 50.0 µM) it was 56%; in assay [2] (setting [7]) it was -6%; in assay [2] (setting [8]), -17%; in assay [2] (at 50.0 µM), 9.05%. For the same compound, the growth inhibition in assay [3] (setting [7]) was -2%; in assay [3] (setting [8]), 21%; in assay [3] (at 50.0 µM), -1.75%; in assay [4] (setting [7]) it was 0%; in assay [4] (setting [8]), -8%; in assay [4] (at 50.0 µM), 11.4%. The growth inhibition in assay [5] (setting [7]) was 12%; in assay [5] (setting [8]), 29%; in assay [5] (at 50.0 µM) it was 1.4%; in assay [6] (setting [7]), 7%; in assay [6] (setting [8]), 28%; in assay [6] (at 50.0 µM), 19.6%.
For the compound `NC1c2ccccc2-c2ccc([N+](=O)[O-])cc21` (configuration not stated), the growth inhibition in assay [1] (setting [7]) is 12%; in assay [1] (setting [8]), -2%; in assay [1] (at 50.0 µM), 40%; in assay [2] (setting [7]), 4%; in assay [2] (setting [8]), -24%; in assay [2] (at 50.0 µM), -7.35%. For the same compound, the growth inhibition in assay [3] (setting [7]) is 4%; in assay [3] (setting [8]), 35%; in assay [3] (at 50.0 µM), 26.6%; in assay [4] (setting [7]), -24%; in assay [4] (setting [8]) it was -4%; in assay [4] (at 50.0 µM), -9.3%. Moreover, the growth inhibition was 1% in assay [5] (setting [7]); 3% in assay [5] (setting [8]); -12.2% in assay [5] (at 50.0 µM); 14% in assay [6] (setting [7]); 38% in assay [6] (setting [8]); 39.9% in assay [6] (at 50.0 µM).
For `[Br][Pt+2][Br].[NH-]c1cccc(I)c1.[NH-]c1cccc(I)c1`, the growth inhibition in assay [1] (setting [7]) is 2%; in assay [1] (setting [8]), 60%; in assay [1] (at 50.0 µM), 39.5%; in assay [2] (setting [7]), 1%; in assay [2] (setting [8]), 31%; in assay [2] (at 50.0 µM) it was 22.2%. For the same compound, the growth inhibition is 8% in assay [3] (setting [7]); 39% in assay [3] (setting [8]); 30.8% in assay [3] (at 50.0 µM); -1% in assay [4] (setting [7]); 27% in assay [4] (setting [8]); 12.6% in assay [4] (at 50.0 µM). The growth inhibition is 1% in assay [5] (setting [7]); -5% in assay [5] (setting [8]); 3.25% in assay [5] (at 50.0 µM); 5% in assay [6] (setting [7]); 81% (active) in assay [6] (setting [8]); 88.8% (active) in assay [6] (at 50.0 µM).
For `O=[N+]([O-])/C=C\c1csc2ccccc12`, the growth inhibition in assay [1] (setting [7]) is 94% (active); in assay [1] (setting [8]) it was 99% (active); in assay [1] (at 50.0 µM), 99.2% (active); in assay [2] (setting [7]), 96% (active); in assay [2] (setting [8]), 98% (active); in assay [2] (at 50.0 µM) it was 99.6% (active). For the same compound, the growth inhibition in assay [3] (setting [7]) was 97% (active); in assay [3] (setting [8]), 99% (active); in assay [3] (at 50.0 µM), 99.5% (active); in assay [4] (setting [7]), 81% (active); in assay [4] (setting [8]) it was 99% (active); in assay [4] (at 50.0 µM) it was 99.3% (active). In addition, the growth inhibition in assay [5] (setting [7]) was 92% (active); in assay [5] (setting [8]), 99% (active); in assay [5] (at 50.0 µM) it was 99.3% (active); in assay [6] (setting [7]), 92% (active); in assay [6] (setting [8]), 99% (active); in assay [6] (at 50.0 µM) it was 99.3% (active).
For `COc1ccc(N2CCN(CC(O)COc3cc4c(c5c3CCCC5)CCCC4)CC2)cc1` (configuration not stated), the growth inhibition was 15% in assay [1] (setting [7]); 98% (active) in assay [1] (setting [8]); 45.4% in assay [1] (at 50.0 µM); 17% in assay [2] (setting [7]); 98% (active) in assay [2] (setting [8]); 99% (active) in assay [2] (at 50.0 µM). Moreover, the growth inhibition was 22% in assay [3] (setting [7]); 97% (active) in assay [3] (setting [8]); 54.7% in assay [3] (at 50.0 µM); 6% in assay [4] (setting [7]); 98% (active) in assay [4] (setting [8]); 84.2% (active) in assay [4] (at 50.0 µM). Besides, the growth inhibition in assay [5] (setting [7]) is 13%; in assay [5] (setting [8]), 97% (active); in assay [5] (at 50.0 µM), 92% (active); in assay [6] (setting [7]), 9%; in assay [6] (setting [8]) it was 96% (active); in assay [6] (at 50.0 µM), 77.6% (active).
Take `CCCCC(Cc1ccccc1)(C(=O)O)c1ccccc1` (configuration not stated): the growth inhibition in assay [1] (setting [7]) was 11%; in assay [1] (setting [8]) it was 98% (active); in assay [1] (at 50.0 µM) it was 99% (active); in assay [2] (setting [7]), 18%; in assay [2] (setting [8]) it was 98% (active); in assay [2] (at 50.0 µM), 98.2% (active). The growth inhibition in assay [3] (setting [7]) was 16%; in assay [3] (setting [8]), 99% (active); in assay [3] (at 50.0 µM), 98.9% (active); in assay [4] (setting [7]) it was 31%; in assay [4] (setting [8]) it was 99% (active); in assay [4] (at 50.0 µM), 98% (active). The growth inhibition in assay [5] (setting [7]) was 3%; in assay [5] (setting [8]) it was 97% (active); in assay [5] (at 50.0 µM), 96% (active); in assay [6] (setting [7]), 14%; in assay [6] (setting [8]), 99% (active); in assay [6] (at 50.0 µM) it was 98.8% (active).
For `C=C(Cl)C(=NC(C)(C)C)Nc1ccccc1Cl`, the growth inhibition was 21% in assay [1] (setting [7]); 42% in assay [1] (setting [8]); 66.4% in assay [1] (at 50.0 µM); 14% in assay [2] (setting [7]); 35% in assay [2] (setting [8]); 59.5% in assay [2] (at 50.0 µM). The growth inhibition was 16% in assay [3] (setting [7]); 40% in assay [3] (setting [8]); 63.1% in assay [3] (at 50.0 µM); 31% in assay [4] (setting [7]); 33% in assay [4] (setting [8]); 50.8% in assay [4] (at 50.0 µM). In addition, the growth inhibition in assay [5] (setting [7]) was 14%; in assay [5] (setting [8]) it was 32%; in assay [5] (at 50.0 µM), 53.2%; in assay [6] (setting [7]) it was 27%; in assay [6] (setting [8]), 53%; in assay [6] (at 50.0 µM), 85.8% (active).
Regarding `CC(C)=CCC/C(C)=C/COc1ccc(/C=C2/C(=O)N(O)[C@@H](C)C(=O)N2O)cc1`, the growth inhibition was 51% in assay [1] (setting [7]); 97% (active) in assay [1] (setting [8]); 80.8% (active) in assay [1] (at 50.0 µM); 52% in assay [2] (setting [7]); 98% (active) in assay [2] (setting [8]); 78.2% (active) in assay [2] (at 50.0 µM). The growth inhibition was 66% in assay [3] (setting [7]); 92% (active) in assay [3] (setting [8]); 78.9% (active) in assay [3] (at 50.0 µM); 54% in assay [4] (setting [7]); 89% (active) in assay [4] (setting [8]); 70.7% (active) in assay [4] (at 50.0 µM). Further, the growth inhibition in assay [5] (setting [7]) is 68%; in assay [5] (setting [8]) it was 97% (active); in assay [5] (at 50.0 µM), 83.3% (active); in assay [6] (setting [7]), 32%; in assay [6] (setting [8]), 96% (active); in assay [6] (at 50.0 µM), 79.2% (active).
In the case of `Cc1cc[c]([Sn]([Cl])([O][Sn]([Cl])([c]2ccc(C)cc2)[c]2ccc(C)cc2)[c]2ccc(C)cc2)cc1`, the growth inhibition in assay [1] (setting [7]) is 17%; in assay [1] (setting [8]), 57%; in assay [1] (at 50.0 µM), 84.7% (active); in assay [2] (setting [7]) it was 15%; in assay [2] (setting [8]) it was 55%; in assay [2] (at 50.0 µM) it was 89.2% (active). The growth inhibition was 29% in assay [3] (setting [7]); 63% in assay [3] (setting [8]); 85.8% (active) in assay [3] (at 50.0 µM); 2% in assay [4] (setting [7]); 35% in assay [4] (setting [8]); 83.1% (active) in assay [4] (at 50.0 µM). In addition, the growth inhibition in assay [5] (setting [7]) was 16%; in assay [5] (setting [8]), 67%; in assay [5] (at 50.0 µM) it was 86.7% (active); in assay [6] (setting [7]), 26%; in assay [6] (setting [8]), 54%; in assay [6] (at 50.0 µM), 91.3% (active).
